Source: PubChem BioAssay AID1159580 (chemical genetic matrix, 2015)
Where “and” joins values, the source holds several entries; their conditions need not be identical. Equal values may be shown once. The whole screen tested about 5,500 compounds, of which about 2,000 (36%) were called active. Not shown: some 18% with an inconclusive outcome. No stated cut-off is given here; in the data, active means normalized growth mostly below about 0.91 (no sharp cut-off); inconclusive means no clear call, values can overlap the other calls; inactive means mostly above about 0.92. The list shows a part of the results.

Test: chemical genetic growth profiling, strain panel (AID 1159580);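 further: tested at 20 µM; growth read once vehicle control cultures reached saturation at 30 °C; 1 = growth at the plate median or of vehicle wells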
Conditions: S. cerevisiae deletion strains, growth OD

Measured: normalized growth

CC(=O)O[C@@H]1C[C@@]2(C)[C@H](c3ccoc3)C[C@H]3O[C@]32[C@]2(C)C(=O)C(O)=C3C(C)(C)C(=O)C=C[C@]3(C)C12 (some centres not stated)
inactive: locus YAL021C, strain ccr4, stronger effect = lower value 0.983 | locus YAL030W, strain snc1, stronger effect = lower value 0.968 | locus YBL061C, strain skt5, stronger effect = lower value 0.953 | locus YBR021W, strain FUR4, stronger effect = lower value 1.05 | locus YBR023C, strain chs3, stronger effect = lower value 0.947 | locus YBR171W, strain sec66, stronger effect = lower value 0.929 | locus YBR229C, strain ROT2, stronger effect = lower value 0.927 | locus YBR231C, strain swc5, stronger effect = lower value 0.94 | locus YBR279W, strain paf1, stronger effect = lower value 0.97 | locus YCL016C, strain dcc1, stronger effect = lower value 0.969 | locus YCL061C, strain MRC1, stronger effect = lower value 0.96 | locus YCL069W, strain vba3, stronger effect = lower value 0.956 | locus YCR088W, strain abp1, stronger effect = lower value 0.951 | locus YDL005C, strain med2, stronger effect = lower value 0.958 | locus YDL035C, strain GPR1, stronger effect = lower value 0.914 | locus YDL040C, strain nat1, stronger effect = lower value 0.953 | locus YDL101C, strain DUN1, stronger effect = lower value 0.933 | locus YDL134C, strain PPH21, stronger effect = lower value 0.921 | locus YDL185W, strain tfp1, stronger effect = lower value 0.931 | locus YDR001C, strain nth1, stronger effect = lower value 0.968 | locus YDR069C, strain doa4, stronger effect = lower value 0.942 | locus YDR150W, strain NUM1, stronger effect = lower value 0.969 | locus YDR195W, strain ref2 1.04 | locus YDR297W, strain sur2, stronger effect = lower value 0.954 | locus YDR334W, strain swr1, stronger effect = lower value 0.963 | locus YDR335W, strain msn5, stronger effect = lower value 0.969 | locus YDR388W, stronger effect = lower value 0.951 | locus YEL003W, strain gim4, stronger effect = lower value 0.927 | locus YEL037C, strain rad23, stronger effect = lower value 0.961 | locus YEL061C, strain CIN8 (second series), stronger effect = lower value 0.955 | locus YEL061C, strain CIN8, stronger effect = lower value 0.965 | locus YER015W, strain faa2, stronger effect = lower value 0.966 | locus YER016W, strain bim1, stronger effect = lower value 0.953 | locus YER110C, stronger effect = lower value 0.953 | locus YER111C, strain swi4, stronger effect = lower value 0.94 | locus YFR010W, strain ubp6, stronger effect = lower value 0.955 | locus YGL078C, strain dbp3, stronger effect = lower value 0.975 | locus YGL167C, strain pmr1, stronger effect = lower value 0.957 | locus YGL173C, strain kem1, stronger effect = lower value 0.924 | locus YGL227W, strain vid30, stronger effect = lower value 0.964 | locus YGL240W, strain doc1, stronger effect = lower value 0.94 | locus YGL248W, strain PDE1, stronger effect = lower value 0.933 | locus YGR135W, strain pre9, stronger effect = lower value 0.954 | locus YHR013C, strain ard1, stronger effect = lower value 0.853 | locus YHR027C, strain rpn1, stronger effect = lower value 0.965 | locus YHR030C, strain SLT2, stronger effect = lower value 0.887 | locus YHR079C, strain IRE1 (second series), stronger effect = lower value 0.952 | locus YHR079C, strain IRE1, stronger effect = lower value 0.926 | locus YHR094C, strain hxt1, stronger effect = lower value 0.957 | locus YHR200W, strain rpn10, stronger effect = lower value 0.943 | locus YIL073C, strain SPO22, stronger effect = lower value 0.811 | locus YIL125W, strain kgd1, stronger effect = lower value 0.966 | locus YIR030C, strain dcg1, stronger effect = lower value 0.959 | locus YJL092W, strain hpr5, stronger effect = lower value 0.945 | locus YJL095W, strain BCK1 (second series), stronger effect = lower value 0.967 | locus YJL115W, strain asf1, stronger effect = lower value 0.98 | locus YJL134W, strain LCB3, stronger effect = lower value 0.958 | locus YJL154C, strain vps35, stronger effect = lower value 0.985 | locus YJL164C, strain tpk1, stronger effect = lower value 0.927 | locus YJL168C, strain set2, stronger effect = lower value 0.961
0.749 (active) and 0.918 (inactive): locus YJL095W, strain BCK1, stronger effect = lower value
active: locus YAL026C, strain drs2, stronger effect = lower value 0.892 | locus YBR009C, strain hhf1, stronger effect = lower value 0.867 | locus YCL011C, strain gbp2, stronger effect = lower value 0.88 | locus YCL029C, strain bik1, stronger effect = lower value 0.907 | locus YDL074C, strain BRE1, stronger effect = lower value 0.754 | locus YDL192W, strain arf1, stronger effect = lower value 0.822 | locus YDR101C, strain arx1, stronger effect = lower value 0.908 | locus YDR137W, strain rgp1, stronger effect = lower value 0.639 | locus YDR159W, strain sac3, stronger effect = lower value 0.777 | locus YDR162C, strain NBP2, stronger effect = lower value 0.658 | locus YDR318W, strain mcm21, stronger effect = lower value 0.844 | locus YDR392W, strain spt3, stronger effect = lower value 0.326 | locus YDR502C, strain sam2, stronger effect = lower value 0.896 | locus YER155C, strain BEM2 (second series), stronger effect = lower value 0.826 | locus YER155C, strain BEM2, stronger effect = lower value 0.902 | locus YER167W, strain BCK2, stronger effect = lower value 0.896 | locus YGL086W, strain mad1, stronger effect = lower value 0.839 | locus YGL253W, strain hxk2, stronger effect = lower value 0.866 | locus YGR078C, strain PAC10, stronger effect = lower value 0.844 | locus YGR229C, strain SMI1, stronger effect = lower value 0.787 | locus YGR252W, strain gcn5, stronger effect = lower value 0.74 | locus YHR129C, strain ARP1, stronger effect = lower value 0.889 | locus YHR142W, strain chs7, stronger effect = lower value 0.861 | locus YIL066C, strain RNR3, stronger effect = lower value 0.766 | locus YJL129C, strain trk1, stronger effect = lower value 0.822 | locus YJL166W, strain qcr8, stronger effect = lower value 0.873
